In PubChem BioAssay (EPA / NIEHS):
Records with an inconclusive call do not appear. Activity calls are given as the source filed them. The calls were made as follows, unless noted: active = hit-call score of the fitted dose curve at least 0.9, where 1 is the maximum; inconclusive = response in the unintended direction; inactive = score below 0.9.

Legend:
[1] = molecular target: Cellular tumor antigen p53 (Homo sapiens) (UniProt P04637); assay: TOX21_p53_BLA_p2_ratio: Tox21 HCT-116 p53 Agonism Beta-lactamase Assay, Ratio, Phase 2 (AID 2283592)
In short: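 First, HCT116 reporter cells settle for 5 h at 37C. Next, DMSO compound solutions are pinned in (217-fold dilution) and left 16 h. Finally, CCF4-AM substrate is loaded 2 h at room temperature and the 460/530 nm ratio read.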

[2] = TOX21_p53_BLA_p3_viability: Viability Assessment in the Tox21 HCT-116 p53 Agonism Beta-lactamase Assay, Phase 3 (AID 2283593);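 also: cells exposed to compound for 16 h before reading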
In short: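 HCT116 cells, 4000/well, dosed 5 h after plating by pin transfer (217-fold dilution from DMSO stock) and incubated 16 h at 37C, 5% CO2. Viability read as ATP luminescence with CellTiter-Glo after 30 min at room temperature.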

[3] = TOX21_p53_BLA_p4_viability: Viability Assessment in the Tox21 HCT-116 p53 Agonism Beta-lactamase Assay, Phase 4 (AID 2283597);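 also: hits lower the luminescence signal meaning cytotoxicity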
In short: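 4000 HCT116 cells per well; 5 h attachment; compounds from DMSO, 217-fold dilution; 16 h at 37C. Then CCF4-AM, 2 h RT, followed by CellTiter-Glo, 30 min RT, luminescence. Decrease = cytotoxicity.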

[4] = molecular target: Cellular tumor antigen p53 (Homo sapiens) (UniProt P04637); assay: TOX21_p53_BLA_p5_ratio: Tox21 HCT-116 p53 Agonism Beta-lactamase Assay, Ratio, Phase 5 (AID 2283599)
In short: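 HCT-116 p53-bla cells (4000/well) plated 5 h, dosed with compound (217-fold DMSO dilution) for 16 h at 37 C; CCF4-AM substrate 2 h at room temperature. Activity is the 460/530 nm emission ratio (405 nm excitation), fitted in gain-of-signal direction versus DMSO.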

[5] = TOX21_p53_BLA_p5_viability: Viability Assessment in the Tox21 HCT-116 p53 Agonism Beta-lactamase Assay, Phase 5 (AID 2283600)
In short: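 Decreased CellTiter-Glo luminescence denotes lost viability. Exposure: 16 h at 37C, 5% CO2, with compounds from DMSO stocks diluted 217-fold in wells of 4000 cells.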

[6] = molecular target: Cellular tumor antigen p53 (Homo sapiens) (UniProt P04637); assay: TOX21_p53_BLA_p4_ratio: Tox21 HCT-116 p53 Agonism Beta-lactamase Assay, Ratio, Phase 4 (AID 2283601)
In short: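 HCT-116 p53 beta-lactamase reporter cells (4000/well) preincubated 5 h, then compound (217-fold dilution of DMSO stock) for 16 h at 37C. CCF4-AM substrate added 2 h at room temperature; 460/530 nm emission ratio fitted upward versus DMSO.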

[7] = molecular target: Cellular tumor antigen p53 (Homo sapiens) (UniProt P04637); assay: TOX21_p53_BLA_p3_ratio: Tox21 HCT-116 p53 Agonism Beta-lactamase Assay, Ratio, Phase 3 (AID 2283596)
In short: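 Cells were seeded at 4000/well, rested 5 h at 37C, then dosed with DMSO compound solutions (217-fold dilution) for 16 h. CCF4-AM substrate was loaded for 2 h at room temperature, and the 460/530 nm emission ratio was fitted for gain of signal versus DMSO.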

PGR (gene 5241) [8] = molecular target: PGR (gene 5241) (UniProt P06401); assay: TOX21_PR_BLA_Followup_Antagonist_ratio: Tox21 HEK293 Progesterone Receptor (PR) Antagonism Beta-lactamase Follow-Up Assay, Ratio (AID 2283934);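 also: PR-UAS-bla HEK293T cells stimulated with 1 nM R5020 agonist for 16 hr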
In short: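 Cells are plated, rested 6 hr, then dosed with test compound in DMSO and challenged with 1 nM promegestone. After 16 hr incubation, substrate loading for 2 h at room temperature precedes fluorescence reading; viability is measured in the same wells.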

[9] = TOX21_PR_BLA_Followup_Agonist_viability: Viability Assessment in the Tox21 HEK293 Progesterone Receptor (PR) Agonism Beta-lactamase Follow-Up Assay (AID 2283935);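 also: signal loss means lower viability so actives are cytotoxic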
In short: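 Cells were plated in medium with 2% charcoal-stripped FBS and rested 6 hr. Compounds in DMSO were then added for 16 hr at 37C, followed by the FRET substrate step and CellTiter-Glo luminescence after 30 min.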

PGR (gene 5241) [10] = molecular target: PGR (gene 5241) (UniProt P06401); assay: TOX21_PR_LUC_Followup_Agonist: Tox21 HEK293 Progesterone Receptor (PR) Agonism Luciferase Follow-Up Assay (AID 2283937; active = hit-call score of the fitted dose curve at least 0.9, where 1 is the maximum; inactive = score below 0.9)
In short: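 Seed HEK293-PR-A-luc cells, wait 5 h, add compounds in DMSO, incubate 16 h at 37C, add ONE-Glo, read luminescence after 30 min. Activity is increase over DMSO controls; run with a viability counter-screen.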

PGR (gene 5241) [11] = molecular target: PGR (gene 5241) (UniProt P06401); assay: TOX21_PR_LUC_Followup_Antagonist: Tox21 HEK293 Progesterone Receptor (PR) Antagonism Luciferase Follow-Up Assay (AID 2283938);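 also: curve fitted upward as signal gain over DMSO baseline despite antagonist label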
In short: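 HEK293-PR-A-luc cells, 3,000/well, preincubated 5 h at 37C before compound addition in DMSO; 16 h compound exposure at 37C. ONE-Glo luciferase luminescence read after 30 min at room temperature, fitted relative to DMSO baseline.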

[12] = TOX21_PR_LUC_Followup_Agonist_viability: Viability Assessment in the Tox21 HEK293 Progesterone Receptor (PR) Agonism Luciferase Follow-Up Assay (AID 2283941);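 also: loss of signal means cytotoxicity so actives lower viability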
In short: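 Multiplexed viability endpoint of the PR agonist luciferase follow-up: HEK293-PR-A-luc cells treated 16 h at 37C, with viability scored as decrease in CellTiter-Glo ATP signal.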

[13] = TOX21_PR_BLA_Followup_Antagonist_viability: Viability Assessment in the Tox21 HEK293 Progesterone Receptor (PR) Antagonism Beta-lactamase Follow-Up Assay (AID 2283936);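 also: cells exposed to compound with R5020 agonist for 16 h; hits lower the luminescence signal meaning cytotoxicity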
In short: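 PR-UAS-bla HEK293T cells in medium with 2% charcoal-stripped FBS were treated with compounds plus R5020 for 16 hr at 37C. After the beta-lactamase read, CellTiter-Glo was added to the same wells and luminescence read after 30 min at room temperature.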

Measured: AC50

Chain of PGR (gene 5241) (P06401 whole entry, looked up): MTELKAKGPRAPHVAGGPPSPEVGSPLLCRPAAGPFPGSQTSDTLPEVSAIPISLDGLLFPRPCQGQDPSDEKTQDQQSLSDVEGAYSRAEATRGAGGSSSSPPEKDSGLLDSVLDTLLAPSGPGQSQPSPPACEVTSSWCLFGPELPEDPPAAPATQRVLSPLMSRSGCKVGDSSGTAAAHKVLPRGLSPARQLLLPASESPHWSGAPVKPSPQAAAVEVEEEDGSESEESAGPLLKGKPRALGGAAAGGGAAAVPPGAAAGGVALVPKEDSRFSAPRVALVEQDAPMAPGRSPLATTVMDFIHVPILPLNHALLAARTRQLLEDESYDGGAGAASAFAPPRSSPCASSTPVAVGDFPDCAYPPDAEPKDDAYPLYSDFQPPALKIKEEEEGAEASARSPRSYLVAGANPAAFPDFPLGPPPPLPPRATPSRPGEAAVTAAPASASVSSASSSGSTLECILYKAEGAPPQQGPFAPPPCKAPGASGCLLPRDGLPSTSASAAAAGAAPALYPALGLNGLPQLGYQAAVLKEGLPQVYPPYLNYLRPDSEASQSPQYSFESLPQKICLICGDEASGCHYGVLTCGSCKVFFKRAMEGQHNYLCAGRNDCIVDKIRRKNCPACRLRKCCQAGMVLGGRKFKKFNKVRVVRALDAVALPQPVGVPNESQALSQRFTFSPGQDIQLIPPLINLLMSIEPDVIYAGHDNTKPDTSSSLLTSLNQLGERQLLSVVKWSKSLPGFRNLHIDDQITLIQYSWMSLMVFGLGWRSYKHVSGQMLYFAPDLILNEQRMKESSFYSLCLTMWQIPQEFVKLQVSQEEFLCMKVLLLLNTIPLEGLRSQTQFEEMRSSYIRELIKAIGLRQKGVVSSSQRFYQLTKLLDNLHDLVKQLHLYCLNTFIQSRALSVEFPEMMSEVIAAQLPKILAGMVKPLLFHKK
Chain of Cellular tumor antigen p53 (Homo sapiens) (P04637 whole entry, looked up): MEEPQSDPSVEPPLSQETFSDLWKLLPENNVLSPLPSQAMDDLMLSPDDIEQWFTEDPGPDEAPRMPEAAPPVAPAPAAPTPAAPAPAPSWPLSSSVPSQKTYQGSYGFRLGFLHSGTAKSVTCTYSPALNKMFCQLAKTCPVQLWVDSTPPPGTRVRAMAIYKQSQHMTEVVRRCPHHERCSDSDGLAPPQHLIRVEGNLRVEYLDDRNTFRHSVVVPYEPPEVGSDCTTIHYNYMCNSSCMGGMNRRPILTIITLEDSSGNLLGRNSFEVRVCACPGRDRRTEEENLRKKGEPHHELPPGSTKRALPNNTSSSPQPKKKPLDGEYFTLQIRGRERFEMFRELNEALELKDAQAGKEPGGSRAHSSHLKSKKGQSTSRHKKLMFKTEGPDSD

C#CC(C)(O)CC (stereo unspecified)
inactive: [1] | [2] | [3] | [4] | [5] | [6]

COC(=O)C(Cl)C(=O)OC
inactive: [1] | [2] | [3] | [5] | [6]

Clc1cc(Cl)c(-c2cc(Cl)c(Cl)cc2Cl)cc1Cl
inactive: [1] | [2] | [4] | [5] | [6]

O=C(O)C(Cl)(Cl)Br
inactive: [1] | [2] | [3] | [6]

CCOC(=O)C(Cl)C(C)=O (stereo unspecified)
inactive: [1] | [2] | [7] | [4] | [5] | [6]

C=C(C)CCl
inactive: [1] | [2] | [7] | [4] | [5]

CC(C)Br
inactive: [1] | [2] | [3]

CCCCN(N=O)C(=N)N[N+](=O)[O-]
inactive: [2] | [5]
active: [1] 57 µM | [7] 56.4 µM | [4] 55.2 µM | [6] 40.7 µM

O=C(Cl)c1ccccc1F
inactive: [1] | [2] | [3] | [4] | [5]

CCC(=O)O[C@H]1[C@@H](N2CCCCC2)C[C@H]2[C@@H]3CC[C@H]4C[C@H](OC(C)=O)[C@@H](N5CCCCC5)C[C@]4(C)[C@H]3CC[C@@]21C
inactive: [1] | [2] | [7] | [5]

Clc1ccc2ccccc2c1
inactive: [1] | [2] | [7] | [4] | [6]

O=C(C[C@@H]1NCCC[C@H]1O)Cn1cnc2cc(Br)c(Cl)cc2c1=O
inactive: [1] | [2] | [3] | [5]

CCN(CCO)CCn1c(Cc2ccccc2)nc2c1c(=O)n(C)c(=O)n2C
inactive: [1] | [2] | [3] | [4]

C[N+](C)(C)CCOC(=O)C(O)(c1ccccc1)c1ccccc1
inactive: [1] | [2] | [3] | [5] | [6]

Nc1nc(N)nc(N)n1
inactive: [1] | [2] | [7] | [4] | [6]

COc1ccc2c(c1OC)C(=O)O[C@H]2[C@@H]1c2cc3c(cc2CCN1C)OCO3
inactive: [1] | [2] | [7] | [4] | [5] | [6]

O=C(O)C(Br)CBr (stereo unspecified)
inactive: [1] | [2] | [7] | [4] | [6]

C=C(Cl)CSC(=S)N(CC)CC
inactive: [1] | [2] | [7] | [4] | [6]

[S]=[Sb](=[S])[S][Sb](=[S])=[S]
inactive: [1] | [2] | [7] | [4] | [5] | [6]

C=C(C#N)CCC#N
inactive: [1] | [2] | [4] | [5] | [6]

CN=CNc1ccc(C)cc1C
inactive: [1] | [2] | [7] | [4] | [5] | [6]

CC(C)NC(C)C
inactive: [1] | [2] | [7] | [4] | [5] | [6]

ClCOCCl
inactive: [1] | [2] | [7] | [4] | [5]

CCCN(CCCl)c1c([N+](=O)[O-])cc(C(F)(F)F)cc1[N+](=O)[O-]
inactive: [1] | [2] | [5]

CC(=O)OC1CN2CCC1CC2 (stereo unspecified)
inactive: [1] | [2] | [7] | [4] | [5] | [6]

COc1ccc(C(=O)N2CCCC2=O)cc1
inactive: [1] | [2] | [3] | [4] | [5]

CCSCc1ccccc1OC(=O)NC
inactive: [1] | [2] | [5] | [6]

Cn1cc[n+](C)c1 (tested in a mixture with another compound)
inactive: [1] | [2] | [3] | [5]

Cc1cccc(Cc2cnc[nH]2)c1C
inactive: [1] | [2] | [7] | [4] | [5] | [6]

CCCCC(CC)COC(=O)OOC(C)(C)C (stereo unspecified)
inactive: [1] | [2] | [7] | [4] | [6]

C=C1C[C@@H]2[C@H](CC[C@]3(C)C(=O)CC[C@@H]23)[C@@]2(C)C=CC(=O)C=C12
inactive: [1] | [2] | [7] | [9] | PGR (gene 5241) [10] | PGR (gene 5241) [11] | [12]
active: PGR (gene 5241) [8] 23 µM

CNN
inactive: [1] | [2] | [3] | [5]

Brc1c(Br)c(Br)c(Br)c(Br)c1Br
inactive: [1] | [2] | [3] | [4] | [5]

Cn1cc(C2=C(c3cn(C4CCN(Cc5ccccn5)CC4)c4ccccc34)C(=O)NC2=O)c2ccccc21
inactive: [1] | [2] | [4] | [6]
active: [7] 12 µM

C[C@]1(O)CC[C@H]2[C@@H]3CCC4=CC(=O)CC[C@]4(C)[C@@]3(F)[C@@H](O)C[C@@]21C
not listed: [4] | [7] | PGR (gene 5241) [10]
inactive: all other assays above

CCCCc1ccc(C(=O)O)nc1
inactive: [1] | [2] | [3] | [5]

O=[N+]([O-])c1ccc(CCl)cc1
inactive: [1] | [7] | [3] | [4] | [5] | [6]
